PubChem BioAssay (NCATS)
Inconclusive results are not listed. Active and inactive are the calls of the source. The call rests on the fitted dose curve.

What follows are compounds tested against Bile acid receptor (Homo sapiens) (UniProt Q96RI1) (assay: qHTS assay for small molecule antagonists of farnesoid X receptor signaling (AID 588526)). Conditions: HEK293T FXR-UAS-bla, beta-lactamase ratio, antagonist mode; series mostly up to 76.7 µM.
Text: NIH Chemical Genomics Center [NCGC] U.S. Environmental Protection Agency [EPA] National Institutes of Environmental Health Sciences [NIEHS] National Toxicology Program [NTP] NCGC Assay Overview The farnesoid-X-receptor (FXR), a nuclear hormone receptor is highly expressed in liver, intestine, kidney and adrenal cortex. Natural ligands of FXR are the bile acids (Cholic acid, Chenodeoxy cholic acid etc). It is an important regulator of diverse metabolic pathways, including the bile acid homeostasis, lipid and glucose metabolisms. FXR regulates the expression of target genes by binding either as a monomer or as a heterodimer with RXR (retinoid X receptor). As FXR regulates a large number of target genes involved in bile acid, lipoprotein and glucose metabolisms, it is a potential pharmacological target for bile acid and lipid disorders. Thus screening environmental chemicals on FXR signaling can be used for the studies focused on metabolic syndrome, hepatic and intestinal toxicity etc.
NCGC Assay Protocol Summary Using a beta-lactamase reporter-gene under control of Farnesoid X receptor (FXR) response element, a cell-based assay [GeneBLAzer FXR-UAS-bla assay developed by Invitrogen] was used to measure FXR ligands signaling. GeneBLAzer FXR-UAS-bla HEK293T cells were used with assay medium containing 10% dialyzed FBS. The assay was performed in clear bottom black Greiner 1536-well plates. Guggulsterone were used in the screen as the positive control. Library compounds were measured for their ability to inhibit the reporter gene activity. Compounds were screened in a titration series in 1536-well format. The fluorescence intensity (405 nm excitation, 460/530 nm emission) was measured using an EnVision plate reader. Data was normalized relative to Chenodeoxycholic acid (50 uM, 100%), and DMSO only wells (basal, 0%). Concentration-response titration points for each compound were fitted to the Hill equation yielding concentrations of half-maximal inhibition (IC50) and maximal response (efficacy) values. qHTS protocol for FXR beta-lactamase assay in antagonist mode [Step] [Parameter] [Value] [Description] 1. Reagent; 5 uL; 5000 cells/well 2. Incubation; 37 C for 5-7 hrs 3. Compounds; 23 nL; 0.59 nM to 92 uM 4. Controls (Guggulsterone, FXR antagonist); 23 nL, - One column of dose response, start 200 uM, 1:2 dilutions in duplicates 5. Agonist (Stimulator); 1uL; Chenodeoxycholic acid at 100 uM and 50 uM final concentrations 6. Incubation; 37 C for 16 hrs 7. Detection reagent; 1 uL of CCF4-dye 8. Incubation; RT for 2 hrs 9. Detection; Fluorescence; Envision plate reader

Chain of Bile acid receptor (Homo sapiens) (Q96RI1 whole entry, looked up): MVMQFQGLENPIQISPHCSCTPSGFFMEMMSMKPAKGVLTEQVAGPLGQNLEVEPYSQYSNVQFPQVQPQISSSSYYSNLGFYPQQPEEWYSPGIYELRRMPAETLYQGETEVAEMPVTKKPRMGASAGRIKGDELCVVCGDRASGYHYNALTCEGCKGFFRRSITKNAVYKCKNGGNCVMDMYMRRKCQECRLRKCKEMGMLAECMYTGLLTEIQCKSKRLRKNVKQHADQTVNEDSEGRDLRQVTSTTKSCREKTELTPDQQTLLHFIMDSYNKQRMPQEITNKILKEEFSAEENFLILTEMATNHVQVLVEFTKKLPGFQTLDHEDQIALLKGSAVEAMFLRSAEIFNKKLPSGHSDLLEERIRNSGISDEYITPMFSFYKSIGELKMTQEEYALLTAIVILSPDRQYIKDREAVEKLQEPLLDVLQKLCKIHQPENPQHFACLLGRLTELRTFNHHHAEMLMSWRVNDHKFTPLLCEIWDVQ

SMILES | outcome
CC1=CC(=O)NS(=O)(=O)O1 | inactive
OB(O)O | inactive
c1ccc2ccccc2c1 | inactive
C=CC(C)(O)CC/C=C(\C)CCC=C(C)C (configuration not stated) | inactive
CC(C)CCC[C@@H](C)[C@H]1CC[C@H]2[C@@H]3CC=C4C[C@@H](O)CC[C@]4(C)[C@H]3CC[C@]12C | inactive
CC(C)[C@@H]1CC[C@@H](C)C[C@H]1O | inactive
NCCO/C=C/[C@H](N)C(=O)O | inactive
ClC(Cl)Cl | inactive
CCCCC(CC)COS(=O)(=O)O (configuration not stated) | inactive
OCC(O)CO | inactive
C[Si](C)(C)O[Si](C)(C)C | inactive
CC/C=C\C/C=C\C/C=C\CCCCCCCC(=O)O | inactive
CN(CCO)CC(O)Cn1cnc2c1c(=O)n(C)c(=O)n2C (configuration not stated) (tested in a mixture with another compound) | inactive
CCCCO | inactive
OCl | inactive
CC(C)O | inactive
CCCCCCCCCCCCCCCCCC(=O)OC[C@@H](O)[C@H]1OC[C@H](O)[C@H]1O | inactive
CCCCC | inactive
Cc1ncc[nH]1 | inactive
Nc1ncnc2c1ncn2[C@H]1CC[C@@H](CO)O1 | inactive
O=P(O)(O)O | inactive
C[C@H](CCC(=O)O)[C@H]1CC[C@H]2[C@@H]3CC[C@@H]4C[C@H](O)CC[C@]4(C)[C@H]3C[C@H](O)[C@]12C | inactive
